Experimental data reported in PubChem BioAssay.

What follows are molecules tested on Inhibin beta A chain (activin A) (assay: small molecules binding activin A – biochemical, small-molecule microarray, 635 nm fluorescence scan, primary screen (AID 1107;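 note: mouse activin A protein probed at 4.33 µg/mL on printed slides; score merges bound-protein fluorescence near 667 nm with spot signal-to-noise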)). Details: INHBA, higher = more signal.
CC(C)(C)OC(=O)CC[C@]1(C(=O)NCCN2CCOCC2)N=C(c2ccc(OCCCO)cc2)O[C@H]1c1ccccc1 gave a composite z-score of 0.992.
In the case of C=CC[C@@]12N=C(c3ccc(OCCCO)cc3)O[C@@H]1c1ccccc1N(CCS(=O)(=O)c1ccccc1)C2=O, the composite z-score is reported as 1.23.
Work on CCOC(=O)C[C@H]1[C@H](OC(=O)c2ccccc2-c2ccccc2)[C@@H](NC(=O)CC(C)C)c2cc(OCCCO)ccc2N1C(=O)c1ccc2ccccc2n1 yielded a composite z-score of 1.08.
For COc1ccc(C(O)C2C=CC3C(=O)N(c4ccccc4)C(=O)C3N2Nc2ccccc2)cc1OCc1ccccc1 (stereo not given), the composite z-score was 0.726.
Work on NCCCCCNC(=O)[C@@H]1C[C@@H]2C(=O)N[C@@H](CCCCN)C(=O)N2[C@@H]1c1cccc(OCCO)c1 yielded a composite z-score of 0.428.
For CCCCC(CC)C(O)C1C=CC2C(=O)N(c3ccccc3)C(=O)C2N1Nc1ccc([N+](=O)[O-])cc1 (stereo not given), the composite z-score was 0.532.
CC(C)(C)OC(=O)CC[C@]1(C(=O)O)N=C(c2ccc(OCCCO)cc2)O[C@H]1c1ccccc1CN=[N+]=[N-] showed a composite z-score of 0.923.
C=C(/C(=C/C[C@@H](OC(=O)c1ccncc1)c1ccccc1OCCO)c1cc(C(=O)OC)ccc1OC)C(C)C gave a composite z-score of 0.787.
O=C1O[C@@H](c2ccccc2)[C@@H](c2ccccc2)N2[C@@H](c3ccccc3OCCO)[C@]3(C(=O)Nc4ccccc43)[C@@H](C(=O)NC[C@H](O)c3ccccc3)[C@H]12 showed a composite z-score of -0.189.
COCCOC(=O)N1C(=O)[C@@]2(c3cc(C#CC4(O)CCCCCC4)ccc31)[C@H](c1ccccc1OCCO)N1[C@H](c3ccccc3)[C@H](c3ccccc3)OC(=O)[C@H]1[C@@H]2C(N)=O was tested, and the composite z-score was -0.132.
Work on O=c1cccc(-c2cccc(Cl)c2)o1 yielded a composite z-score of 0.338.
Molecule COCCOC(=O)N1C(=O)[C@@]2(c3cc(C#CC4=CCCCC4)ccc31)[C@H](C(=O)N1CCN(c3ncccn3)CC1)[C@H]1C(=O)O[C@H](c3ccccc3)[C@H](c3ccccc3)N1[C@@H]2c1ccc(O)cc1 has a composite z-score of 0.275.
Molecule COCC(=C=CC[C@H](O)c1ccc(OCCO)cc1)C[C@H](O)COCc1ccccc1 has a composite z-score of 0.928.
C=C[C@@H](COC(C)=O)NS(=O)(=O)c1ccc(Br)cc1 was tested, and the composite z-score was 0.361.
Work on O=C1C2C=CC(C(O)c3cc(C(F)(F)F)cc(C(F)(F)F)c3)N(Nc3ccc([N+](=O)[O-])cc3)C2C(=O)N1c1ccccc1 (stereo not given) yielded a composite z-score of -0.0083.
For CC(=O)NCCCC[C@@H]1NC(=O)[C@@H]2C[C@H](C(=O)O)[C@H](c3ccc(O)cc3)N2C1=O, the composite z-score was -2.08.
For COCCOC(=O)N1C(=O)[C@@]2(c3cc(C#CC4=CCCCC4)ccc31)[C@H](c1ccc(O)cc1)N1[C@H](c3ccccc3)[C@H](c3ccccc3)OC(=O)[C@H]1[C@@H]2C(=O)Nc1nc2ccccc2s1, the composite z-score was 0.248.
CC(C)CNC(=O)[C@@H]1c2ccccc2C(=O)N(Cc2cc(F)cc(C(F)(F)F)c2)[C@H]1c1ccc(CO)cc1 showed a composite z-score of 0.669.
C=C(C(=O)CC[C@H](OC(C)=O)c1cccc(OCCO)c1)C(C)C showed a composite z-score of 0.0244.
In the case of O=C1O[C@@H](c2ccccc2)[C@@H](c2ccccc2)N2[C@@H](c3ccc(O)cc3)[C@]3(C(=O)Nc4ccc(C#CCCO)cc43)[C@@H](C(=O)NC[C@H](O)c3ccccc3)[C@H]12, the composite z-score is reported as -0.926.
Work on CCCN1C(=O)[C@]2(Cc3ccccc3)N=C(c3ccc(OCCCO)cc3)O[C@@H]2c2ccccc21 yielded a composite z-score of 0.808.
Molecule C[C@H]1C2=C3C(CC[C@H]4C(OCc5ccc(F)cc5C(F)(F)F)OC[C@](C)([C@@H]34)N(C(=O)OC(C)(C)C)C2)C2COC(=O)OCC21 (stereo not given in full) has a composite z-score of 0.572.
O=C1c2ccccc2[C@](Cc2ccccc2I)(C(=O)NCCN2CCOCC2)[C@H](c2ccc(CO)cc2)N1Cc1ccccc1 was tested, and the composite z-score was 0.59.
With COC(=O)[C@@]1(Cc2ccc(OC)cc2)[C@H]2c3cc(C(=O)N(C)C)n(Cc4nc5ccccc5[nH]4)c3C[C@H]2CN1C(=O)c1ccccc1 the composite z-score was 0.777.
C[C@]1(C(=O)NC2CC2)c2ccccc2C(=O)N(Cc2ccc(OC(F)(F)F)cc2)[C@H]1c1ccc(CO)cc1 was tested, and the composite z-score was 0.781.
For CN(C)CCCNC(=O)[C@@H]1c2ccccc2C(=O)N(CC23CC4CC(CC(C4)C2)C3)[C@H]1c1ccc(CO)cc1, the composite z-score was -0.111.
CC1CC/C=C\[C@H]2OC34C=CCN(C(C)C)C(=O)[C@H]3N(CCCCCO)C(=O)[C@@H]4C2C(=O)O1 (stereo not given in full) gave a composite z-score of -0.15.
C=CCOC(=O)[C@H]1[C@@H]2C(=O)O[C@@H](c3ccccc3)[C@@H](c3ccccc3)N2[C@@H](c2ccc(OCCOC(=O)[C@H]3C[C@H]4C(=O)N[C@@H](Cc5ccccc5)C(=O)N4[C@H]3c3cccc(OCCO)c3)cc2)[C@]12C(=O)Nc1ccc(I)cc12 showed a composite z-score of 0.17.
CC(C)CN1C(=O)[C@@]2(c3ccc([N+](=O)[O-])cc3)CC(=O)N(CC34CC5CC(CC(C5)C3)C4)[C@@H]2c2ccc(CO)cc21 showed a composite z-score of 0.2.
In the case of C=C(CCCC)/C(=C/C[C@@H](OC(C)=O)c1ccc(CO)o1)c1cc(C(=O)OC)ccc1OC, the composite z-score is reported as 0.207.
COC(=O)C1(Cc2ccccc2)C=C2C(=C(C(C)C)C(=O)C2C)CN1 (stereo not given) gave a composite z-score of 1.35.
With COc1ccc([Si](C)(C)[C@@H]2[C@@H](CCO)O[C@]3(C(=O)N(Cc4cccc(N5C(=O)c6cccc7cccc5c67)c4)c4ccccc43)[C@H]2C)cc1 the composite z-score was -0.0335.
C=CCC(OC(C)=O)[C@@H]1[C@@H](N(Cc2cc3ccccc3o2)C(=O)Cc2ccc(F)cc2)c2cc(OCCCO)ccc2N1C(=O)c1ccc2ccccc2n1 (stereo not given in full) showed a composite z-score of 1.2.
C=CCOC(=O)[C@@H]1[C@H]2C(=O)O[C@H](c3ccccc3)[C@H](c3ccccc3)N2[C@H](c2ccc(OCCOC(=O)[C@H]3C[C@H]4C(=O)N[C@@H](CCCC[N+](C)(C)C)C(=O)N4[C@H]3c3ccc(O)cc3)cc2)[C@@]12C(=O)Nc1ccc(I)cc12 gave a composite z-score of 0.467.
[N-]=[N+]=Nc1ccccc1[C@@H]1OC(c2ccc(OCCCO)cc2)=N[C@]1(CCS(=O)(=O)c1ccccc1)C(=O)NCCN1CCOCC1 was tested, and the composite z-score was 1.28.
